The full data set covers some 7,900 targets. This sample favours those with a hit. About 0.6% of all pairs of compound and target were hits. A number with no mark means an inactive call.
Key:
Test in all cases: log2 fold change, soluble protein after heating vs DMSO (PISA); higher = thermal stabilisation; K562 cells, 10 uM, 30 min; active = over 0.2 and 3.5 SD of the protein, either way, in both replicates (recomputed)
[1] = compound: CC1=C(C=C(C=C1)NC(=O)C2=CC(=CC=C2)C(C)(C)C#N)NC3=CC4=C(C=C3)N=CN(C4=O)C
Method in brief: (§1)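 Aliquots of K562 cells (2×10^6 cells/mL) treated with 10 μM compound for 30 min were heated for 3 min over 48°C-58°C. After pooling and extraction in PBS with 0.5% NP-40 at 4°C, soluble protein from a 21,000xg, 90 min spin was quantified by TMTpro 16plex LC-MS/MS with channel sums equalised. Thermal stability is expressed against control samples, from duplicates, as a log2 fold change.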

[2] = compound: CC1=C(C=C(C=C1)NC(=O)C2=CC(=CC=C2)N(C)C)NC(=O)C3=CC=C(C=C3)O
Method in brief: as §1

[3] = compound: CC1=CC=C(C=C1)SC2=C3C=C(SC3=CN=C2)C(=O)N
Method in brief: as §1

[4] = compound: CC1=NC(=CC=C1)C2=C(N=C(N2)C(C)(C)C)C3=CC4=NC=CN=C4C=C3
Method in brief: as §1

[5] = compound: CCCCN(Cc1ccc(C(=O)NO)cc1)C(=O)Nc1ccccc1 [Nexturastat A]
Method in brief: as §1

[6] = compound: CCCS(=O)(=O)Nc1ccc(F)c(C(=O)c2c[nH]c3ncc(-c4ccc(Cl)cc4)cc23)c1F [vemurafenib]
Method in brief: as §1

[7] = compound: CCCS(=O)(=O)Nc1ccc(F)c(C(=O)c2c[nH]c3ncc(Cl)cc23)c1F
Method in brief: as §1

[8] = compound: CCCc1cc(C)[nH]c(=O)c1CNC(=O)c1cc(-c2ccnc(N3CCN(C)CC3)c2)cc2c1cnn2C(C)C
Method in brief: as §1

[9] = compound: CCN(CC)Cc1ccc2cc(COC(=O)Nc3ccc(C(=O)NO)cc3)ccc2c1 [givinostat]
Method in brief: as §1

[10] = compound: CCN(CCCOc1ccc2c(Nc3cc(CC(=O)Nc4cccc(F)c4)[nH]n3)ncnc2c1)CCOP(=O)(O)O [barasertib]
Method in brief: as §1

[11] = compound: CC[C@@H]1C(=O)N(C)c2cnc(Nc3ccc(C(=O)NC4CCN(C)CC4)cc3OC)nc2N1C1CCCC1
Method in brief: as §1

[12] = compound: CC[C@@H]1C(=O)N(C)c2cnc(Nc3ccc(C(=O)N[C@H]4CC[C@H](N5CCN(CC6CC6)CC5)CC4)cc3OC)nc2N1C(C)C [volasertib]
Method in brief: as §1

[13] = compound: CC[C@H](C)N1C=C(C2=C(C=C(C=C21)C3=CN=C(C=C3)N4CCNCC4)C(=O)NCC5=C(C=C(NC5=O)C)C)C
Method in brief: as §1

[14] = compound: CC[C@H](C)[C@@H](C(=O)N[C@@H]([C@@H](C)O)C(=O)N[C@@H](CC(C)C)C(=O)[C@]1(CO1)C)NC(=O)[C@H]([C@@H](C)CC)N(C)C(=O)C [epoxomicin]
Method in brief: as §1

[15] = compound: CCn1c(C(=O)N(C2CC2)C2CC2)cc2c3c(ncn3C)c(Nc3cc(C)n(C)n3)nc21
Method in brief: as §1

[16] = compound: CCn1cc(-c2ccnc3[nH]c(-c4cccc(CN(C)C)c4)cc23)c(-c2ccc(NC(=O)N(C)C)cc2)n1
Method in brief: as §1

[17] = compound: CN(C)CC(=O)Nc1ccc2[nH]c(=O)c3ccccc3c2c1
Method in brief: as §1

[18] = compound: CN(CCOC1=CC=C(C=C1)C[C@H]2C(=O)NC(=O)S2)C3=CC=CC=N3 (racemic) [rosiglitazone]
Method in brief: as §1

[19] = compound: CN1C2=C(C3=C1C(=O)N(N=C3)CC4=CC(=CC=C4)N)SC(=C2)S(=O)C
Method in brief: as §1

[20] = compound: CN1CCC(CNc2ccc3ncc(-c4cccc(OC(F)(F)F)c4)n3n2)CC1
Method in brief: as §1

Chain of UniProt P52655 (P52655 whole entry, looked up): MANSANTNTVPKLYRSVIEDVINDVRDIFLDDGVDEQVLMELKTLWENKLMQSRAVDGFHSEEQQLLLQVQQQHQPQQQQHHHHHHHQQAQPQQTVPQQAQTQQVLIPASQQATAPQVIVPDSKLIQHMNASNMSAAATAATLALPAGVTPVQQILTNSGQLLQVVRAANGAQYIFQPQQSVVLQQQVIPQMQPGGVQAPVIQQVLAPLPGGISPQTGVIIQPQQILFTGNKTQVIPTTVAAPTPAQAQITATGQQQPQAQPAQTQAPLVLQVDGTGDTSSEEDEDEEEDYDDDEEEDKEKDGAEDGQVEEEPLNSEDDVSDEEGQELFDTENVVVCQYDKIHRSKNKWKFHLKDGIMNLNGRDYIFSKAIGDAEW
Chain of UniProt Q16774 (Q16774 whole entry, looked up): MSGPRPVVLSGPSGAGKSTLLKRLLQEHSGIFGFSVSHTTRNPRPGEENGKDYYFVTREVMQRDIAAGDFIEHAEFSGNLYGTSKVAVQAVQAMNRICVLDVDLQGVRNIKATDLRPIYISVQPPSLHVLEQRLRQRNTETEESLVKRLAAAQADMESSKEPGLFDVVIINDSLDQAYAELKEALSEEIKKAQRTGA
Chain of UniProt P06280 (P06280 whole entry, looked up): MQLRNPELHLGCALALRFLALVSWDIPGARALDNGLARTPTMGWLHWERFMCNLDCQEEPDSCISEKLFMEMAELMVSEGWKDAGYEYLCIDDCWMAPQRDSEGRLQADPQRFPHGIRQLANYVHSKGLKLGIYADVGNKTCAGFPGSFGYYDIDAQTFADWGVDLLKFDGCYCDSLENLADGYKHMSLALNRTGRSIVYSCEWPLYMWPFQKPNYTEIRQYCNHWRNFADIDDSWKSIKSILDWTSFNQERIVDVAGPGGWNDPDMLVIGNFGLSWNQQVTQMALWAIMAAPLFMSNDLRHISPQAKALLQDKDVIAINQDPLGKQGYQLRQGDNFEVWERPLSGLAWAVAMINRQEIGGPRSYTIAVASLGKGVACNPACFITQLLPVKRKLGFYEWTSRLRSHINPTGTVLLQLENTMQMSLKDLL
Chain of UniProt P01112 (P01112 whole entry, looked up): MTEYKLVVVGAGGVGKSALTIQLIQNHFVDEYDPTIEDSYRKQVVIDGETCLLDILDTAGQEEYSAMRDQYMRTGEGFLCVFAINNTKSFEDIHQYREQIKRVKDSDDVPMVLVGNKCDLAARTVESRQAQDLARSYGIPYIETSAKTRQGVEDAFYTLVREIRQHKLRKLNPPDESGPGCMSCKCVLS
Chain of UniProt Q9Y3I1 (Q9Y3I1 whole entry, looked up): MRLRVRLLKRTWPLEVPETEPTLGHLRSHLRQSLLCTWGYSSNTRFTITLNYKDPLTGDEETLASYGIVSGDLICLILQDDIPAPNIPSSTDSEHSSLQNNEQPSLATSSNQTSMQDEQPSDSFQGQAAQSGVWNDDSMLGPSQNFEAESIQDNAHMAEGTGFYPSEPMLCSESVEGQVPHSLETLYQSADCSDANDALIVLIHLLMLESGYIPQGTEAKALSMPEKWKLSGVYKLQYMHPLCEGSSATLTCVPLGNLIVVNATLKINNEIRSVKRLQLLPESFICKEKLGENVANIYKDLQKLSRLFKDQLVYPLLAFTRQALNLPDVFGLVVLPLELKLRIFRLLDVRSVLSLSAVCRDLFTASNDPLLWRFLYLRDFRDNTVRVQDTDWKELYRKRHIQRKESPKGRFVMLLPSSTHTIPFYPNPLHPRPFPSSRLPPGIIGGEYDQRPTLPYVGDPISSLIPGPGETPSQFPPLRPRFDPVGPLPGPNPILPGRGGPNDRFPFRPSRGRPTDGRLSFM
Chain of UniProt Q53FT3 (Q53FT3 whole entry, looked up): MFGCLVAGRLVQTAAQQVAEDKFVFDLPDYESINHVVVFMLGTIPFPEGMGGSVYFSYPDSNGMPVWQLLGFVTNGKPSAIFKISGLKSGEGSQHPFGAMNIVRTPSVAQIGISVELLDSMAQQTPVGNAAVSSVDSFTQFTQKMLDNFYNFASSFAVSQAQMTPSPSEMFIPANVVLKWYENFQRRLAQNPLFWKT
Chain of UniProt Q7Z4V5 (Q7Z4V5 whole entry, looked up): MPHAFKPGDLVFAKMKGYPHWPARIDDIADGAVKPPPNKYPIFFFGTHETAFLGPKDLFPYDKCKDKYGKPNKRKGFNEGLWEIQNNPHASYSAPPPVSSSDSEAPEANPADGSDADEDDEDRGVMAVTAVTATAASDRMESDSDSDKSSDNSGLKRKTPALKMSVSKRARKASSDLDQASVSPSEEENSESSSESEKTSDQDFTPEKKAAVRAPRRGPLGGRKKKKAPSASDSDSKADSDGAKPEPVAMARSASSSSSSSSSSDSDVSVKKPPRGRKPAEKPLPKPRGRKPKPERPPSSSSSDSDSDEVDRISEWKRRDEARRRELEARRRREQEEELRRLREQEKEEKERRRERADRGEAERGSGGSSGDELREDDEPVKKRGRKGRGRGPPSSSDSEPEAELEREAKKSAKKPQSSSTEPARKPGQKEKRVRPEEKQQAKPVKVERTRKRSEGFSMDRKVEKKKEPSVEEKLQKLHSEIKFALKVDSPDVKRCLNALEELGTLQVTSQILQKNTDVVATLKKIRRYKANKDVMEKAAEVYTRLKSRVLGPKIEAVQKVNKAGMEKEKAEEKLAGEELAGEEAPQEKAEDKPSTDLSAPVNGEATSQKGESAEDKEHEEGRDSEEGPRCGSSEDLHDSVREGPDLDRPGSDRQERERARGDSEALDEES
Chain of UniProt P29084 (P29084 whole entry, looked up): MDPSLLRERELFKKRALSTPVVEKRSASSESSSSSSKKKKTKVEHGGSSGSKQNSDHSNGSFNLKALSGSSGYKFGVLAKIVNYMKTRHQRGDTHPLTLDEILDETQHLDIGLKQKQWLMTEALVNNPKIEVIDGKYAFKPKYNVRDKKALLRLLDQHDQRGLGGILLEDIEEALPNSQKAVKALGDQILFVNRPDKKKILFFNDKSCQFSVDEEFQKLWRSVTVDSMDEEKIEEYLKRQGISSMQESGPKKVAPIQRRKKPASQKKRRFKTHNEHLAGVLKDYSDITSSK
Chain of UniProt Q9H0R8 (Q9H0R8 whole entry, looked up): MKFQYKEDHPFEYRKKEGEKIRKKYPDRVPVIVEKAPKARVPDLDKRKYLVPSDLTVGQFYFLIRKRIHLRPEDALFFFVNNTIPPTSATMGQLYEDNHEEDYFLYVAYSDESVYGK
Chain of UniProt Q13889 (Q13889 whole entry, looked up): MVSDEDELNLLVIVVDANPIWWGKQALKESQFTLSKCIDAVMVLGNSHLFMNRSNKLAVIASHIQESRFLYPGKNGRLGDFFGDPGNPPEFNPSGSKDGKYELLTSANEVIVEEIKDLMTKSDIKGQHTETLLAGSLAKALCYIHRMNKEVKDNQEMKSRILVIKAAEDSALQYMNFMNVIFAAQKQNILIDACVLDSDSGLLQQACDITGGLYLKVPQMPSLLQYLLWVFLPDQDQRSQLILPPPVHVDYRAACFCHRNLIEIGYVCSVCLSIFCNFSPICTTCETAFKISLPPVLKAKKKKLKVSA
Chain of UniProt P05362 (P05362 whole entry, looked up): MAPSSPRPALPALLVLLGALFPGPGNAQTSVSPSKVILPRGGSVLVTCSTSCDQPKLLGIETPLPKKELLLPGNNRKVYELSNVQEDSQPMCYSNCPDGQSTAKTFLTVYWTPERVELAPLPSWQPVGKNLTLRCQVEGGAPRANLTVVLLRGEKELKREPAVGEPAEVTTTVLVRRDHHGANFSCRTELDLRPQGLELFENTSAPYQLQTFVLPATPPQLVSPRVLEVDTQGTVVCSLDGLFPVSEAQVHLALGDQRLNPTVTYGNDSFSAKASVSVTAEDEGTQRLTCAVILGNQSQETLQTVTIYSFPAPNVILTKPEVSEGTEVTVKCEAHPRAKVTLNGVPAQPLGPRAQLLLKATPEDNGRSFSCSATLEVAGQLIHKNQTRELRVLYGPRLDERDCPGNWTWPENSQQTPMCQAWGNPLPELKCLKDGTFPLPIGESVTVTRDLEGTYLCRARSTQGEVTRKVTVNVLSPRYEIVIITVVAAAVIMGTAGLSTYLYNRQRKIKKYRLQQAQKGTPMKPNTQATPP
Chain of UniProt Q92947 (Q92947 whole entry, looked up): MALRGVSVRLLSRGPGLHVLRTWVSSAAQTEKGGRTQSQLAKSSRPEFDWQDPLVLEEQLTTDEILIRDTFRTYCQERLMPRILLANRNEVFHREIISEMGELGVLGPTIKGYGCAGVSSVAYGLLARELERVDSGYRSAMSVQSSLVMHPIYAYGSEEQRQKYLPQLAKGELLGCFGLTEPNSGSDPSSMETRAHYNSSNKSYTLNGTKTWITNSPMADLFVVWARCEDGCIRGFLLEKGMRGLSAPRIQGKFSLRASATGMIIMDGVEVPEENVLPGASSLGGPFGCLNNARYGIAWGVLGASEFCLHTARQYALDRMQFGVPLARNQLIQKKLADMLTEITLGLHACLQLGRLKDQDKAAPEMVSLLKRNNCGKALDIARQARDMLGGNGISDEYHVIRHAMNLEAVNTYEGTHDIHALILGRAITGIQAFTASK
Chain of UniProt P22570 (P22570 whole entry, looked up): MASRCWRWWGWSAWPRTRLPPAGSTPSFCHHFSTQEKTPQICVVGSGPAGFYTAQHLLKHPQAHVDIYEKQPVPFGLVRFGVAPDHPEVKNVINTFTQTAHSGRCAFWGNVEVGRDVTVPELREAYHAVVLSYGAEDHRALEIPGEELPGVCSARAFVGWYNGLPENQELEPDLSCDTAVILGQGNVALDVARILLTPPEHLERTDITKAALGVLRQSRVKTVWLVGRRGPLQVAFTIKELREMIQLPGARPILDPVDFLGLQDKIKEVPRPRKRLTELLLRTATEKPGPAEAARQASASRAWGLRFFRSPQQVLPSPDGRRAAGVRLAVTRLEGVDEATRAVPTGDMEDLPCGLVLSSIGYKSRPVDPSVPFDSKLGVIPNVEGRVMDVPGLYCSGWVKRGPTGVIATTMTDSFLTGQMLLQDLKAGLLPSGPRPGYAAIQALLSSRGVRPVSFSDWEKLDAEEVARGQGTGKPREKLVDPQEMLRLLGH

Target	log2 fold change [1]	log2 fold change [2]	log2 fold change [3]	log2 fold change [4]	log2 fold change [5]	log2 fold change [6]	log2 fold change [7]	log2 fold change [8]	log2 fold change [9]	log2 fold change [10]	log2 fold change [11]	log2 fold change [12]	log2 fold change [13]	log2 fold change [14]	log2 fold change [15]	log2 fold change [16]	log2 fold change [17]	log2 fold change [18]	log2 fold change [19]	log2 fold change [20]
HNRNPUL1 (UniProt Q9BUJ2)	-0.063	-0.058	-0.013	0.03	0.024	0.032	-0.033	0.024	0.046	0.04	0.051	-0.069	0.014	0.019	-0.029	0.004	0.013	-0.001	0.099	0.031
GUK1 isoform 2 (UniProt Q16774)	0.173	-0.062	-0.018	0.093	-0.065	0.118	-0.002	0.026	0.072	-0.018	-0.116	0.081	0.097	0.12	-0.151	-0.167	0.049	0.158	0	0.071
FBXO7 (UniProt Q9Y3I1)	-0.048	-0.028	0.004	-0.014	0.047	0.017	-0.022	-0.026	0.03	0.02	0.079	-0.198	0.044	-0.012	-0.066	-0.295 (active)	0.029	0.008	-0.022	0.003
FDXR isoform 7 (UniProt P22570)	-0.011	-0.078	-0.039	0.072	-0.07	0.02	0.024	0.059	-0.021	0.035	0.052	0.003	0.025	0.059	0.01	-0.144	0.012	0.035	-0.097	-0.387 (active)
HBQ1 (UniProt P09105)	0.053	-0.14	0.025	0.052	-0.028	-0.013	0.004	-0.012	-0.043	0.038	0.01	-0.014	-0.005	0.375 (active)	0.069	-0.064	0.047	0.021	-0.145	0.063
GTF2A1 (UniProt P52655)	-0.086	-0.05	-0.023	-0.006	0.077	0.005	-0.057	-0.011	-0.01	0.021	-0.012	0.061	-0.051	0.201	0.019	0.035	-0.006	-0.029	-0.018	-0.051
ICAM1 (UniProt P05362)	-0.055	0.016	0.033	-0.016	0.02	0.018	-0.034	0.001	-0.014	-0.021	0.155	0.078	-0.028	0.008	-0.02	0.012	-0.039	-0.002	-0.073	0.223 (active)
HIKESHI (UniProt Q53FT3)	-0.138	-0.051	0.003	-0.011	-0.037	0.027	0.003	-0.033	-0.008	0.011	-0.116	-0.178	0.022	-0.013	-0.015	0.001	0.008	0.035	-0.018	0.077
HRAS (UniProt P01112)	-0.042	-0.065	-0.031	0.096	0.147	0.064	-0.083	0.089	-0.065	0.063	-0.014	0.057	-0.028	0.104	0.007	-0.082	-0.125	-0.159	-0.033	0.048
GABARAPL1 isoform 2 (UniProt Q9H0R8)	-0.008	0.003	0.006	0.002	-0.013	-0.016	-0.025	-0.007	0.044	0.021	-0.303 (active)	-0.186	0.035	-0.029	-0.037	0.007	0.034	0.03	-0.135	-0.187
GLA (UniProt P06280)	-0.016	0.027	-0.001	0.011	0.005	-0.009	-0.038	-0.039	0.04	0.005	-0.449 (active)	-0.911 (active)	0.002	0.026	0.016	0.03	-0.001	-0.07	0.005	-0.535 (active)
FUCA2 (UniProt Q9BTY2)	0.015	0	0.016	-0.02	-0.025	0.005	-0.053	-0.025	-0.028	-0.01	-1.11 (active)	-1.04 (active)	0.001	-0.024	0.007	0.003	-0.019	-0.023	-0.033	-0.029
GTF2E2 (UniProt P29084)	0.045	-0.068	-0.01	0.02	0.082	0.057	-0.039	0.055	0.059	0.035	-0.11	-0.265 (active)	0.105	0.099	-0.036	0.001	0.069	0.017	0.027	-0.103
HDGFL2 (UniProt Q7Z4V5)	-0.281 (active)	0	-0.006	0.049	0.063	-0.022	0.007	-0.078	0.049	0.037	-0.019	0.014	-0.043	0.012	-0.006	0.015	-0.011	-0.004	0.006	-0.033
GCDH (UniProt Q92947)	-0.017	-0.004	0.014	0.009	-0.007	0	0.002	0.009	0.004	0.005	-0.029	0.039	-0.003	0.024	-0.021	-0.051	0.008	0.013	-0.048	0.072
GTF2H3 (UniProt Q13889)	-0.094	-0.008	-0.024	0	0.016	-0.081	-0.021	-0.112	0.068	-0.042	0.004	-0.122	0.066	-0.099	-0.035	0.115	0.052	-0.046	0.027	-0.34 (active)

Reference: the supplement of paper PMC10849652
